Experiment [1] can be described thus: Her2 expression decrease, cell viability multiplex – SKBR3 breast tumor cells, AlphaScreen, ATP viability, primary screen (AID 461;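 active means Her2 level under about 52% in both replicate screens, with viability over 70% of control, limit read from the data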;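 on Her2 level: lower value means less Her2 protein in the cells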;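 on viability: percent of carrier control wells set as 100% viability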). The note with it: SKBR3 Her2 protein level, 18-24 h, measured here: SKBR3 viability, ATP luminescence, at 10 µM. (Bead proximity is the source of the signal in Alpha formats.)
The target of experiment [2] is Receptor tyrosine-protein kinase erbB-2 (Homo sapiens) (UniProt P04626). Described as above. The note with it: 18-24 h, at 10 µM, stronger effect = lower value.
Experiment [3] can be described thus: reduced viability of SK-BR-3 breast cancer cells – cell-based, 24 h, human, pilot screen (AID 572;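 active means viability at or below 10% of carrier control in both of two separate runs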;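 further: compound exposure lasted between 18 and 24 h rather than exactly 24 h; 100% = carrier-treated control wells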). The note with it: SK-BR-3 viability, CellTiter-Glo luminescence, at 10 µM, stronger effect = lower value. (Cellular ATP, detected with luciferase, serves as a proxy for viable cell number.)
Experiment [4] in a line: HUVEC growth inhibition – cell-based, human, primary screen (AID 575;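 active means viability at or below 30% in both replicate assays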;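 further: 100% = median of untreated cell wells with 0.1% DMSO on each plate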). The note with it: HUVEC proliferation, CellTiter-Glo luminescence, 72 h; at 10 µM; stronger effect = lower value.
Experiment [5] is described as follows: H69AR cell proliferation blockers – human, duplicate replicates, primary screen (AID 580;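 active means viability at or under a set limit in both replicates, limit being median viability minus 3 SD, cut at about 48% in these data, passing the limit was not always enough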;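 further: 100% = mean luminescence of untreated wells and 0% = no signal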). The note with it: H69AR lung tumor cells viability, ATP luminescence, 72 h; at 10 µM; stronger effect = lower value.
A short description of experiment [6]: MRP1 drug-resistance reversers in H69AR cells – cell-based, doxorubicin co-treatment, pilot screen (AID 601;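 active means viability loss from added drug above about 55%, and viability with drug at most 40%, in both replicates, limit read from the data, passing the limit was not always enough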). The note with it: CellTiter-Glo, 72 h, at 10 µM; for differential viability (reversal): stronger effect = higher value.
Experiment [7] is described as follows: yeast transport mutant growth inhibition pilot in 384-well plates, post-Golgi transport modulator project (AID 636; in the data active means inhibition above about 31%). The note with it: absorbance 615 nm, about 18 h, stronger effect = higher value.
A short description of experiment [8]: growth suppression of yeast trafficking mutant, preliminary HTS, modulators of trafficking downstream of Golgi apparatus project, 1536-format plate, OD 615 nm (AID 637; in the data active means inhibition above about 30%). The note with it: yeast transport mutant growth, absorbance 615 nm, 18 h; stronger effect = higher value.
A short description of experiment [9]: S. cerevisiae growth inhibition in permissive medium (OD615), pilot counter-assay for S. cerevisiae lifespan shortening project, permissive growth control (AID 705;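 active means growth inhibition above 25% in both replicates, a cutoff set 3 SD above the mean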). The note with it: OD615, 24 h, at 10 µM, stronger effect = higher value.
A short description of experiment [10]: S. cerevisiae growth inhibition in restrictive medium, OD615, pilot screen, restrictive growth control, yeast lifespan reduction project (AID 706;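 active means growth inhibition above a set limit, 3 SD over mean compound inhibition, in both replicates, cut at about 43% in these data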;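 further: modified DeaD lifespan yeast strain shifted to restrictive glucose medium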). The note with it: OD615, 48 h, at 10 µM, stronger effect = higher value.
A short description of experiment [11]: doxorubicin toxicity protection in MRP-1 cells – H69AR cells, CellTiter-Glo, duplicate, MRP-1 activator project, pilot screen (AID 807;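 active means viability increase at or above a cutoff of the median across tested compounds plus 3 SD, cut at about 8.5% in these data, passing the limit was not always enough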;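 further: compound pretreatment 18-22 h then 72 h combined with doxorubicin; 0% = doxorubicin alone and 100% = vehicle without doxorubicin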). The note with it: H69AR viability with doxorubicin, CellTiter-Glo luminescence; at 10 µM; stronger effect = higher value.
The nature of experiment [12]: viability of HCT116 without oncogenic beta-catenin – human colon tumor cells, pilot screen (AID 823;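 active means cell viability at or below a set limit in both duplicate runs, the limit being the all-compound median minus 4 SD, cut at about 23% in these data, passing the limit was not always enough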;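 further: 0% = wells killed by 20 µM Hyamine and 100% = untreated DMSO cell wells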). The note with it: HCT116 beta-catenin knockout viability, CellTiter-Glo, 60 h; at 10 µM; stronger effect = lower value.
Experiment [13] can be described thus: viability of PTEN-null HCT116 cells – cell-based, HCT116 clonal line, CellTiter-Glo, pilot screen (AID 824;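 active means viability at or below 27.92% in each of two runs, the all-compound median minus 4 SD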;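 further: 0% = 20 µM Hyamine control and 100% = vehicle cell control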). The note with it: HCT116 PTEN-deleted viability, 60 h, at 10 µM, stronger effect = lower value.
Experiment [14] can be described thus: RAM pathway blockade in budding yeast – dse1pr::URA3 reporter, 5-FOA selection, pilot screen (AID 869).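 Further: 0% = DMSO wells with no growth and 100% = 10 µM 1-NA-PP1 with full growth; RAM network block rescues cells from 5-FOA so hits raise OD615 growth.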 The note with it: S. cerevisiae dse1pr::URA3 5-FOA growth, OD615, 2 d; at 10 µM; stronger effect = higher value; strain carries analog-sensitive mutant Cbk1 kinase.
Experiment [15] can be described thus: RAM signaling pathway blockade in yeast – S. cerevisiae, Pdr1DBD-CYC8 efflux-inhibited sensitized strain, primary screen (AID 1298;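 active means RAM network inhibition above 8.4% in each of two replicates, 3 SD over the compound average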;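 further: 0% = DMSO untreated cells without growth and 100% = 10 µM 1-NA-PP1 full growth; higher means more yeast growth rescued from 5-FOA killing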). The note with it: S. cerevisiae cbk1-as DSE1-URA3 strain, 5-FOA growth OD615, 2 d; at 50 µM; stronger effect = higher value.
The mark [16] stands for this setting: H69AR cells + 2 uM doxorubicin, measured here: viability with 2 uM doxorubicin, stronger effect = lower value.
Where [17] appears, read: H69AR cells, compound alone cytotoxicity.

Inconclusive results are not listed. Activity calls are given as the source filed them.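 How the source made its calls, unless noted: active means inhibition over a set limit, the all-compound mean plus 3 SD, in both replicate runs; inconclusive means over that limit in just one replicate run; inactive means at or under that limit in both runs.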

Receptor tyrosine-protein kinase erbB-2 (Homo sapiens), sequence (P04626 whole entry, looked up): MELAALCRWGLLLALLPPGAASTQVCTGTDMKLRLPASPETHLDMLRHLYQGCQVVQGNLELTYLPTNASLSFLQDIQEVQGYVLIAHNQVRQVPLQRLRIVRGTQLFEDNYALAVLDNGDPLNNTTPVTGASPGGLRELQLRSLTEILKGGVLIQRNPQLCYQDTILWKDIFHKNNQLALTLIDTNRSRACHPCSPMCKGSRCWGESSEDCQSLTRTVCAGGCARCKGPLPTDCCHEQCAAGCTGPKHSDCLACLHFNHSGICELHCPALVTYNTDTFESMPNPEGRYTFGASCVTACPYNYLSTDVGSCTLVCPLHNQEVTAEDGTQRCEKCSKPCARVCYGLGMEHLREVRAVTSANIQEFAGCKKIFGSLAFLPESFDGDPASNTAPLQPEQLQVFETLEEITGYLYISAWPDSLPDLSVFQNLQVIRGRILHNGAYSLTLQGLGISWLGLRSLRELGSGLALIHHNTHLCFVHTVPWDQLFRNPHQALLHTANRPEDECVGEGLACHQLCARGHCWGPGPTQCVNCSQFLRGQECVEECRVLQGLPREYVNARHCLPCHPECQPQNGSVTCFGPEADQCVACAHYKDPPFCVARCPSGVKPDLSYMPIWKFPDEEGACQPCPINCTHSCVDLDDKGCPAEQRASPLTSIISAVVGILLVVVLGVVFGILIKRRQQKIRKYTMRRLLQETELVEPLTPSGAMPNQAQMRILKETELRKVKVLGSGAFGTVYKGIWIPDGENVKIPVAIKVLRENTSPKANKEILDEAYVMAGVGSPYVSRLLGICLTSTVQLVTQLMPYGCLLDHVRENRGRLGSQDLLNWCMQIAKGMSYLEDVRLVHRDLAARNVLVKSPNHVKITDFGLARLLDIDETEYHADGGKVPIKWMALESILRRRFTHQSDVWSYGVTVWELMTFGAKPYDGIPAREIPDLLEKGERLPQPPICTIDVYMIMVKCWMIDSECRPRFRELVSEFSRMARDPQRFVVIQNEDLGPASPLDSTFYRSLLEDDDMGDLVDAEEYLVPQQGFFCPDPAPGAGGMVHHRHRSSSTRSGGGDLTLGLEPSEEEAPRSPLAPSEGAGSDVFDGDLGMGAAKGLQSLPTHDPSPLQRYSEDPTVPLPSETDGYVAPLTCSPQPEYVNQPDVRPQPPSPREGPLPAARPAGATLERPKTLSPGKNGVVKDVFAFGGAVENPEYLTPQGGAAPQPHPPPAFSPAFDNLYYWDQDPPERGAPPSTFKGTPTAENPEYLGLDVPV

Regarding `COc1cccc2cc(C(=O)N3CCN(c4ccc(C)cc4C)CC3)c(=O)oc12`, the viability in experiment [1] was 116%; in experiment [3], 116% (inactive); in experiment [4], 93.7% (inactive); in [5] it was 96.5% (inactive); in experiment [6] (setting [16]) it was 88.5%; in experiment [6] (setting [17]), 96.5%. For the same molecule, the viability was 85.3% (inactive) in [12] and 74.3% (inactive) in experiment [13]. Further, the Her2 level in experiment [2] was 110% (inactive). The differential viability (reversal) in [6] (H69AR cells + 2 uM doxorubicin) was 7.98% (inactive). Further, the results for the inhibition in experiment [7], in experiment [8] and in experiment [14] were -3.6% (inactive), -6.67% (inactive) and -0.005% (inactive), respectively. Further, the values for the growth inhibition in experiment [9] and in experiment [10] were -7.67% (inactive) and 5.05% (inactive), respectively. The viability increase in experiment [11] was -2.99% (inactive). For the same molecule, in experiment [15], the RAM network inhibition was 1.18% (inactive).

`CC(CCc1ccco1)NC(=O)Cn1ncc2c1-c1ccccc1OC2` (stereo not given): the viability in experiment [1] is 93%; in experiment [3], 93% (inactive); in experiment [4], 90.8% (inactive); in experiment [5] it was 92.9% (inactive); in experiment [6] (setting [16]) it was 81%; in experiment [6] (setting [17]), 92.9%. The viability in [12] was 101% (inactive); in experiment [13] it was 91.3% (inactive). Also, the Her2 level in [2] was 90% (inactive). The differential viability (reversal) in experiment [6] (H69AR cells + 2 uM doxorubicin) is 11.9% (inactive). Also, the inhibition in [7] was -2.4% (inactive); in experiment [8], -0.66% (inactive); in experiment [14] it was 1.11% (inactive). Further, the results for the growth inhibition in experiment [9] and in [10] were -5.12% (inactive) and -19% (inactive), respectively. Moreover, the viability increase in experiment [11] is -4.45% (inactive). Also, in experiment [15], the RAM network inhibition was 7.86% (inactive).

With `COC(=O)C(C)Sc1nnc2n(-c3cccc(C)c3)c(=O)c3c4c(sc3n12)CCCC4` (stereo not given), the viability in [1] was 87.5%; in experiment [3], 87.5% (inactive); in experiment [4], 86.8% (inactive); in experiment [5], 83.1% (inactive); in experiment [6] (setting [16]), 18.4%; in experiment [6] (setting [17]) it was 83.1%. Further, the viability was 89.5% (inactive) in experiment [12] and 85.5% (inactive) in experiment [13]. The Her2 level in experiment [2] is 112% (inactive). In addition, the differential viability (reversal) in experiment [6] (H69AR cells + 2 uM doxorubicin) was 64.7% (active). The inhibition in experiment [7] is 2.53% (inactive); in [8] it was 2% (inactive); in experiment [14] it was 0.06% (inactive). For the same molecule, the growth inhibition in [9] is -9.47% (inactive); in experiment [10], 16.4% (inactive). In addition, the viability increase in experiment [11] is -1.93% (inactive). The RAM network inhibition in experiment [15] was 1.84% (inactive).

For the molecule `CCS(=O)(=O)c1nc2ccccc2n1Cc1ccccc1Cl`, the viability in [1] was 101%; in [3], 101% (inactive); in [4], 109% (inactive); in experiment [5], 74.1% (inactive); in experiment [6] (setting [16]), 83.6%; in experiment [6] (setting [17]), 74.1%. The viability in [12] was 71% (inactive); in experiment [13], 61.5% (inactive). In [2], the Her2 level was 93% (inactive). In [6] (H69AR cells + 2 uM doxorubicin), the differential viability (reversal) is -9.51% (inactive). Besides, the inhibition is -0.27% (inactive) in [7], 5.33% (inactive) in experiment [8] and -0.515% (inactive) in [14]. The growth inhibition in experiment [9] was -25.4% (inactive); in experiment [10] it was -20.7% (inactive). For the same molecule, the viability increase in experiment [11] was -4.6% (inactive). Also, the RAM network inhibition in experiment [15] is 5.91% (inactive).

Regarding `c1ccc(-n2ncc3c(NC4CCCCCC4)ncnc32)cc1`, the viability is 83.5% in experiment [1]; 83.5% (inactive) in experiment [3]; 75.2% (inactive) in experiment [4]; 45.8% (active) in experiment [5]; 74% in experiment [6] (setting [16]); 45.8% in experiment [6] (setting [17]). The viability in experiment [12] was 88.4% (inactive); in experiment [13], 65.7% (inactive). Moreover, in experiment [2], the Her2 level was 77% (inactive). The differential viability (reversal) in experiment [6] (H69AR cells + 2 uM doxorubicin) is -28.2% (inactive). Also, the inhibition in experiment [7] is -4.93% (inactive); in experiment [8], 1.67% (inactive); in experiment [14], 1.17% (inactive). Also, the growth inhibition in experiment [9] is -7.69% (inactive); in experiment [10] it was -4.42% (inactive). For the same molecule, the viability increase in [11] was -2.91% (inactive). The RAM network inhibition in experiment [15] is 6.78% (inactive).

The viability is a read-out of living cells in per cent, often relative to untreated cells. The inhibition is the relative decrease from the control value, in per cent.

The values are drawn from PubChem BioAssay.
